The values that follow come from the supplement of paper PMC10127200.

Where a name gives a salt, the structure may show the parent alone.

What all share (test): Euclidean distance of Cell Painting phenotypic profile (signed KS, 77 features) to DMSO centroid (dimensionless distance); 5 or 10 uM (library dependent); higher = stronger phenotypic change vs DMSO (phenoactivity)
What all share (conditions): 48 h

One test has as its system 786-O. The method in brief: (§1)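 Stained cells were imaged confocally at 20X with 9 fields per well, after 48 h of exposure to library compounds at 10 or 5 uM (set by library; 0.1% DMSO final). The cells were five cancer lines and a healthy fibroblast line. From the images, Harmony extracted 77 features, each expressed as a signed Kolmogorov-Smirnov statistic relative to same-plate vehicle wells. Phenoactivity is measured as Euclidean distance to the median vehicle profile, using plate-position-corrected, correlation-weighted profiles averaged across replicates at the top dose.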

Another test concerns A549. The method in brief: as §1
The test system of the next test is DU145. The method in brief:
as §1

Another test has as its system FB. In outline:
as §1

The subject of the next test is HEPG2. The method in brief:
as §1

Another test concerns OVCAR4. In outline:
as §1

Regarding `CC1(C)CNc2cc(NC(=O)c3cccnc3NCc3ccncc3)ccc21` [Motesanib Diphosphate (AMG-706)], the Euclidean distance turned out to be 1.29 with 786-O; 1.76 in the test with A549; 1.48 with DU145; 1.96 in the test with FB; 1.27 with HEPG2; 1.37 in the test with OVCAR4.

Take `Nc1ccc(S(=O)(=O)Nc2ccc(Cl)nn2)cc1` [Sulfachloropyridazine]: the Euclidean distance was 1.32 in the test on 786-O; 1.01 in the test with A549; 0.856 with DU145; 0.835 in the test with FB; 0.669 in the test with HEPG2; 1.25 in the test with OVCAR4.

As to `C=CC(=O)Nc1cc2c(Nc3ccc(F)c(Cl)c3)ncnc2cc1OCCCN1CCOCC1` [Canertinib (CI-1033)], the Euclidean distance is 1.57 in the test on 786-O; 2.51 with A549; 1.4 with DU145; 1.25 with FB; 0.69 in the test on HEPG2; 2.05 in the test on OVCAR4.

Regarding `CC(C)C(=O)Oc1ccc(CO)cc1[C@H](CCN(C(C)C)C(C)C)c1ccccc1` [Fesoterodine Fumarate], the Euclidean distance came to 0.902 with 786-O; 1.2 with A549; 1.33 with DU145; 0.688 in the test on FB; 1.16 in the test with HEPG2; 1.69 in the test with OVCAR4.

Take `O=C1c2cccc(O)c2C(=O)c2c(O)cc(CO)cc21` [Aloe-emodin]: the Euclidean distance is 1.1 in the test on 786-O; 1.14 with A549; 1.2 in the test with DU145; 1.05 in the test with FB; 1.08 with HEPG2; 1.41 with OVCAR4.

In the case of `CC1=C(/C=C/C(C)=C/C=C/C(C)=C/C(=O)Nc2ccc(O)cc2)C(C)(C)CCC1` [Fenretinide], the Euclidean distance with 786-O came to 2.9; in the test on A549, 2.87; in the test with DU145, 1.92; in the test with FB, 2.58; in the test with HEPG2 it was 1.91; in the test on OVCAR4 it was 2.4.

As for `C1COC(NC(C2CC2)C2CC2)=N1` [Rilmenidine Phosphate], the Euclidean distance is 1.48 in the test on 786-O; 0.742 in the test on A549; 1.06 in the test on DU145; 1.07 in the test on FB; 1.13 in the test on HEPG2; 1.02 in the test with OVCAR4.

`COc1cc(NC(=O)c2ccc(-c3ccc(Cl)cc3)o2)cc(OC)c1`: the Euclidean distance in the test on 786-O came out at 0.91; in the test with A549 it was 1.46; in the test with DU145 it was 1.23; in the test on FB, 0.788; in the test with HEPG2, 1.04; in the test on OVCAR4, 1.48.

`COC(=O)c1ccc(O)cc1` [Methyl 4-hydroxybenzoate]: the Euclidean distance was 0.944 in the test with 786-O; 0.453 with A549; 0.654 in the test on DU145; 0.862 with FB; 0.627 with HEPG2; 1.19 with OVCAR4.

Regarding `O=C(O)Cn1nnc(-c2cc(N3CCC(Oc4cc(F)ccc4Br)CC3)no2)n1`, the Euclidean distance with 786-O stood at 0.964; in the test with A549, 1.38; in the test on DU145, 0.83; in the test on FB, 0.907; in the test with HEPG2, 2.08; with OVCAR4, 0.751.

Regarding `CC(C)(F)C[C@H](N[C@@H](c1ccc(-c2ccc(S(C)(=O)=O)cc2)cc1)C(F)(F)F)C(=O)NC1(C#N)CC1` [Odanacatib (MK-0822)], the Euclidean distance in the test with 786-O was 0.533; in the test on A549, 2.1; in the test on DU145, 0.7; in the test with FB it was 0.656; in the test on HEPG2, 1.37; with OVCAR4 it was 0.985.

For the compound `COc1ccc(Cn2ccc3ccc(C(=O)NO)cc32)cc1`, the Euclidean distance turned out to be 1.83 in the test with 786-O; 1.18 in the test on A549; 1.25 with DU145; 2.16 in the test with FB; 1.5 in the test on HEPG2; 0.415 with OVCAR4.

As to `CCOc1nc2cccc(C(=O)O)c2n1Cc1ccc(-c2ccccc2-c2nnn[nH]2)cc1` [Candesartan], the Euclidean distance stood at 2.07 in the test on 786-O; 1.74 in the test on A549; 1.69 with DU145; 3.34 in the test with FB; 0.856 with HEPG2; 1.84 in the test on OVCAR4.

As to `COc1cc(N)c(Cl)cc1C(=O)NC1CCN(Cc2ccccc2)CC1` [Clebopride (malate)], the Euclidean distance was determined as 1.13 in the test on 786-O; 0.613 in the test with A549; 1.21 in the test with DU145; 1.12 in the test on FB; 0.547 with HEPG2; 0.852 with OVCAR4.

With `Cc1ccc(NS(=O)(=O)c2cccc(C#N)c2)c2[nH]cc(C#N)c12`, the Euclidean distance with 786-O worked out at 1.84; in the test with A549, 2.34; in the test on DU145, 1.67; in the test with FB, 1.89; in the test with HEPG2, 2.04; with OVCAR4, 2.09.

On to `Cc1noc(NS(=O)(=O)c2ccc(N)cc2)c1C` [Sulfisoxazole], for which the Euclidean distance in the test with 786-O worked out at 1.32; in the test on A549, 0.853; in the test with DU145 it was 1.02; in the test with FB, 0.984; in the test with HEPG2, 0.555; in the test with OVCAR4 it was 1.26.

As for `CCn1c2ccccc2c2cc(Nc3ccnc(NCCCN4CCOCC4)n3)ccc21`, the Euclidean distance in the test with 786-O is 3.23; in the test with A549, 2.84; in the test with DU145 it was 1.12; in the test on FB it was 2.94; in the test on HEPG2 it was 2.27; in the test with OVCAR4 it was 1.98.

As to `CCCCC/C=C\C/C=C\CCCCCCCC(=O)O` [Linoleic acid], the Euclidean distance with 786-O was found to be 0.927; in the test with A549 it was 1.38; with DU145 it was 1.02; in the test with FB it was 1.3; in the test on HEPG2 it was 0.86; with OVCAR4, 1.11.

Consider `Cc1[nH]cnc1CN1CCc2c(c3ccccc3n2C)C1=O` [Alosetron Hydrochloride], for which the Euclidean distance in the test with 786-O came out at 1.67; with A549 it was 0.744; in the test on DU145, 0.859; with FB, 0.731; with HEPG2 it was 0.664; with OVCAR4 it was 1.33.

As to `CC1C(=O)OC2C(O)C34C5CC(C(C)(C)C)C36C(OC(=O)C6O)OC4(C(=O)O5)C12O` (centres undefined) [Ginkgolide B], the Euclidean distance came out at 0.999 in the test with 786-O; 1.63 in the test on A549; 0.921 in the test on DU145; 1.25 in the test with FB; 2.11 in the test on HEPG2; 1.3 in the test with OVCAR4.

With `CC1(C)S[C@@H]2[C@H](NC(=O)C(c3ccccc3)S(=O)(=O)O)C(=O)N2[C@H]1C(=O)O` (some centres undefined) [Sulbenicillin Sodium], the Euclidean distance worked out at 0.75 with 786-O; 0.447 with A549; 1.14 in the test with DU145; 1.28 with FB; 0.601 in the test on HEPG2; 1.09 in the test with OVCAR4.

`CC(=O)Nc1ccc(OC(=O)c2ccccc2OC(C)=O)cc1` [Benorylate]: the Euclidean distance in the test on 786-O was found to be 1.08; in the test with A549, 1.08; with DU145, 1.31; with FB, 1.41; with HEPG2, 0.561; in the test with OVCAR4 it was 1.13.

`N[C@H]1C[C@@H]1c1ccc(-c2cccc(O)c2)cc1`: the Euclidean distance in the test with 786-O worked out at 1.26; in the test on A549 it was 1.27; in the test with DU145, 1.07; in the test on FB it was 1.18; in the test on HEPG2, 0.624; with OVCAR4 it was 1.45.

Take `NC(=O)C(c1ccccc1)(c1ccccc1)[C@@H]1CCN(CCc2ccc3c(c2)CCO3)C1` [Darifenacin HBr]: the Euclidean distance in the test on 786-O amounted to 1.59; with A549, 0.89; in the test on DU145 it was 0.786; in the test with FB, 1.4; in the test with HEPG2, 1.11; in the test with OVCAR4, 1.04.
